# In PubChem BioAssay (NCI):
# About 79,000 compounds went through this panel and 15% of them were active in at least one assay; those are over-represented in the sample as a whole. Unmarked numbers belong to inactive results. The source made the active and inactive calls. No stated cut-off is given here; in the data, active means growth inhibition above about 70%; inactive means the rest.
# What was measured:
# [1] = NCI Yeast Anticancer Drug Screen. Data for the rad50 strain (AID 155);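 further: 0% = growth of vehicle-only cultures of the same strain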; details: S. cerevisiae rad50 strain growth inhibition, stronger effect = higher value
# Summary of the method: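 A DNA repair-deficient yeast mutant serves as the test organism; compound-induced growth inhibition is calculated against vehicle-treated cells.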
# [2] = NCI Yeast Anticancer Drug Screen. Data for the mec2-1 strain (AID 157); details: S. cerevisiae mec2-1 strain, stronger effect = higher value
# Summary of the method: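 Compounds were applied to mec2-1 yeast cells. Their growth was then compared with that of vehicle-treated cultures to give growth inhibition.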
# [3] = NCI Yeast Anticancer Drug Screen. Data for the sgs1 mgt1 strain (AID 161);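 further: 0% = growth of cultures given vehicle only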; details: S. cerevisiae sgs1 mgt1 strain, stronger effect = higher value
# Summary of the method: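 Yeast cells carrying a defined DNA-repair defect were exposed to test compounds. Growth inhibition was measured relative to vehicle-treated controls.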
# [4] = NCI Yeast Anticancer Drug Screen. Data for the cln2 rad14 strain (AID 165);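 further: 0% = growth equal to vehicle treated cultures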; details: S. cerevisiae cln2 rad14 strain, stronger effect = higher value
# Summary of the method: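 Strain: cln2 rad14 yeast, altered in cell cycle control and DNA damage repair. Read-out: growth inhibition vs vehicle.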
# [5] = NCI Yeast Anticancer Drug Screen. Data for the bub3 strain (AID 167); details: S. cerevisiae bub3 mutant strain, stronger effect = higher value
# Summary of the method: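 Inhibition values come from growth of compound-treated mutant yeast normalised to vehicle-treated controls.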
# [6] = NCI Yeast Anticancer Drug Screen. Data for the mlh1 rad18 strain (AID 175); details: S. cerevisiae mlh1 rad18 strain growth inhibition, stronger effect = higher value
# Summary of the method: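 A repair-deficient yeast strain is exposed to test compound, and growth is scored relative to vehicle-treated controls.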
# [7] = at 5.0 µM (retest, dose inferred, filed as 0.5)
# [8] = at 50.0 µM (retest, dose inferred, filed as 5.0)
SMILES,"growth inhibition [1, 7]","growth inhibition [1, 8]",growth inhibition ([1]; at 50.0 µM),"growth inhibition [2, 7]","growth inhibition [2, 8]",growth inhibition ([2]; at 50.0 µM),"growth inhibition [3, 7]","growth inhibition [3, 8]",growth inhibition ([3]; at 50.0 µM),"growth inhibition [4, 7]","growth inhibition [4, 8]",growth inhibition ([4]; at 50.0 µM),"growth inhibition [5, 7]","growth inhibition [5, 8]",growth inhibition ([5]; at 50.0 µM),"growth inhibition [6, 7]","growth inhibition [6, 8]",growth inhibition ([6]; at 50.0 µM)
CC(=O)N1C(c2[nH]c3ccccc3c2-c2ccccc2)CCN1c1ccccc1 (configuration not stated),-12%,74% (active),64.1%,-2%,51%,54.7%,14%,87% (active),83.2% (active),7%,73% (active),69.9%,-5%,87% (active),63.2%,-9%,83% (active),71% (active)
C[Si](C)(C)CN1C(=O)c2ccccc2C1(O)c1ccccc1 (configuration not stated),-2%,69%,69.8%,-1%,66%,35.8%,-4%,74% (active),47.5%,-1%,29%,42.5%,-3%,33%,4.2%,-1%,69%,71.2% (active)
c1ccc(-c2nc3nc4ccccc4nc3nc2-c2ccccn2)nc1,-8%,84% (active),24.9%,4%,92% (active),0.9%,8%,87% (active),20.6%,-5%,85% (active),-19.1%,-4%,98% (active),50.6%,14%,98% (active),22.8%
c1ccc(-n2ncc3ccc4cccn4c32)cc1,-4%,-2%,63.9%,3%,9%,38.1%,-15%,40%,55%,-13%,25%,13.1%,17%,16%,91.3% (active),12%,40%,47.7%
O=C1SC(c2ccccc2)=S=C1c1ccccc1,18%,28%,40%,24%,39%,46.8%,21%,44%,37.4%,13%,13%,24.6%,20%,54%,13.8%,33%,38%,-25.4%
[C](#[C][Sn]([c]1ccccc1)([c]1ccccc1)[c]1ccccc1)[Sn]([c]1ccccc1)([c]1ccccc1)[c]1ccccc1,98% (active),95% (active),97.5% (active),99% (active),97% (active),98.3% (active),99% (active),97% (active),96.5% (active),98% (active),95% (active),98.4% (active),98% (active),96% (active),98.8% (active),98% (active),97% (active),96.9% (active)
OC(C/C=N/Nc1ccccc1)(C(F)(F)Cl)C(F)(F)Cl,-13%,97% (active),89.2% (active),-11%,99% (active),90.9% (active),-10%,98% (active),91.7% (active),2%,98% (active),89.5% (active),5%,98% (active),91.8% (active),-18%,98% (active),89.6% (active)
C[N+]1(Cc2ccc([N+](=O)[O-])cc2)CCC[C@H]1c1ccc[n+](Cc2ccc([N+](=O)[O-])cc2)c1 (some centres not stated),0%,27%,10.2%,-1%,13%,8.85%,-15%,-2%,65.1%,-7%,0%,63.2%,2%,11%,9.65%,-28%,24%,84.6% (active)
CC(=O)OCC1OC(Sc2ccc3ccccc3c2)C(OC(C)=O)C(OC(C)=O)C1OC(C)=O (configuration not stated),2%,-7%,23.9%,3%,2%,12.8%,2%,1%,2.7%,1%,-15%,52.4%,4%,7%,70.2% (active),0%,-2%,22%
CCOC(=O)c1ccc(N=Cc2cc(Cl)cc(Cl)c2O)cc1,67%,99% (active),86.7% (active),72% (active),100% (active),88.5% (active),28%,84% (active),91% (active),37%,85% (active),78.9% (active),62%,96% (active),87.2% (active),52%,100% (active),84.5% (active)
COc1cc(C2CC(C)(OC)Oc3cc4c(cc32)OCO4)cc(OC)c1O (configuration not stated),1%,55%,14.9%,2%,16%,-5.5%,-3%,50%,28.8%,12%,37%,4.55%,10%,55%,-2.1%,0%,63%,31.2%
[Br][Pt+2][Br].[NH-]c1cccc(I)c1.[NH-]c1cccc(I)c1,2%,60%,39.5%,1%,31%,22.2%,8%,39%,30.8%,-1%,27%,12.6%,1%,-5%,3.25%,5%,81% (active),88.8% (active)
Cc1noc(NS(=O)(=O)c2ccc(NC(=S)/N=C/c3c(O)[nH]c(=O)[nH]c3=O)cc2)c1C,-1%,-5%,16.1%,-18%,-11%,9.75%,-8%,-5%,16.5%,-24%,-19%,44.8%,4%,10%,6.05%,7%,-2%,15.8%
Fc1ccc(NC(=S)SCc2ccc(Cl)c(Cl)c2)cc1,4%,92% (active),98.1% (active),3%,91% (active),99% (active),0%,97% (active),98.8% (active),-3%,92% (active),98.3% (active),3%,90% (active),98.2% (active),0%,94% (active),98.8% (active)
O=c1oc(-c2cccc(C(Cl)Cl)c2)ns1,7%,99% (active),98.2% (active),5%,100% (active),99.1% (active),12%,100% (active),99.2% (active),2%,99% (active),69%,3%,99% (active),97.7% (active),13%,99% (active),99.1% (active)
O/N=C\c1ccc(-c2ccccc2)cc1,-17%,87% (active),74% (active),-13%,64%,47.6%,-8%,88% (active),87% (active),17%,67%,51.1%,2%,83% (active),77.7% (active),6%,91% (active),49.6%
CC(O[Si](c1ccccc1)(c1ccccc1)C(C)(C)C)[C@H](NC(=O)OC(C)(C)C)C(=O)O[Si](c1ccccc1)(c1ccccc1)C(C)(C)C (some centres not stated),91% (active),99% (active),89.9% (active),88% (active),99% (active),92.9% (active),96% (active),100% (active),92.8% (active),93% (active),99% (active),91.2% (active),71% (active),84% (active),91.3% (active),93% (active),99% (active),89% (active)
C(=NCCc1ccccc1)c1ccccc1B1OB(c2ccccc2C=NCCc2ccccc2)OB(c2ccccc2C=NCCc2ccccc2)O1,94% (active),99% (active),99.6% (active),93% (active),100% (active),99.8% (active),90% (active),99% (active),99.7% (active),77% (active),98% (active),99.3% (active),79% (active),99% (active),99.7% (active),92% (active),99% (active),99.5% (active)
NC(=O)C12OC3CC(CC(C3)O1)O2,-25%,-10%,5.95%,-8%,-17%,11.4%,-9%,12%,11.3%,-1%,3%,71.2% (active),2%,5%,2.75%,9%,-22%,11.2%
